Reference: PubChem BioAssay (NCI)
This is part of a sample that, as a whole, favours compounds with a hit. Of some 83,000 tested, about 20% had one in any assay.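 Single-concentration screen, 48 h exposure, 96-well plates. Endpoint: percent growth. Below 10 = active.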 Unmarked numbers belong to inactive results. Calls of active or inactive are those of the source.

Tested on: COLO 205 colon
Test: NCI-60 one-dose screen, 48 h (100 = growth as untreated, 0 = no growth, -100 = all killed)
Conditions: 10 µM
Method: Cells are grown in 96 well plates and exposed to the test compound for 48 hours. Compounds are tested at a single concentration, which is 10^-5 M for most compounds. The reported endpoint is percent growth (GI% or GIPRCNT), where numbers from 0 - 100% represent growth inhibition, and numbers from -100% - 0 represent cell death. For example, a value of 40 represents 60% growth inhibition. A value of 0 means no net growth occurred over the course of the experiment. A value of -40 indicates 40% of cells at the beginning of the experiment died by the end of the experiment. A value of -100 means all cells are dead at the end of the experiment.
NCI-60 Human Tumor Cell Lines Screen was performed using the standard one-dose NCI protocol, which is described in more detail at https://dtp.cancer.gov/discovery_development/nci-60/default.htm.
Compounds with GIPRCNT values below 10 were considered active. Activity score was based on GIPRCNT using the following formula: […]
Score is 0 for GIPRCNT values of 100 or above, 50 for GIPRCNT values of 0, and 100 for GIPRCNT values of -100.

SMILES	growth
CC(=O)Oc1ccccc1C(=O)[Se]C(=NC(C)C)NC(C)C	-69% (active)
CCOP(=O)(CC(F)(F)C(F)(F)F)OCC	-68% (active)
CC12CCC3(CCC(=O)NCCCNc4ccnc5cc(Cl)ccc45)[C@@](C)(OO[C@]3(C)O1)O2	36.7%
COCCOCCOCCOc1ccc(-n2cc(-c3ccc(O[C@H]4O[C@@H]5OC6(C)CC[C@H]7[C@H](C)CC[C@@H]([C@H]4C)[C@@]57OO6)cc3)nn2)cc1	-11.4% (active)
CC(=C\C(=O)Oc1ccc2c3c1OC1C(O)CCC4(O)C(C2)N(CC2CCC2)CCC314)/C=C1\CCCc2ccccc21 (stereo not given)	39.4%
COC(=O)C[C@](O)(CCCC(C)C)C(=O)O[C@H]1C(OC)=C[C@@]23CCCN2CCc2cc4c(cc2[C@@H]13)OCO4	-2.77% (active)
C#CCCCN(CCNc1ccnc2cc(Cl)ccc12)C(=O)CCC(=O)O[C@@H]1O[C@@H]2OC3(C)CC[C@H]4[C@H](C)CC[C@@H]([C@H]1C)[C@@]24OO3	7.04% (active)
O=C(NC([Se])=NC1CCCCC1)c1ccccc1	49.2%
CC[C@]12C=CCN3CC[C@@]4(c5ccc(OC)cc5N(C)[C@H]4[C@@](O)(C(=O)OC)[C@@H]1OC(=O)CCCC[P+](c1ccc(OC)cc1)(c1ccc(OC)cc1)c1ccc(OC)cc1)[C@@H]32	-64.9% (active)
N#C[Se]CC(=O)Nc1cccc(C(F)(F)F)c1	-1.16% (active)
COCCOCCOCCOc1ccc(-n2cc(CCCN(CCNc3ccnc4cc(Cl)ccc34)C(=O)CCC(=O)O[C@@H]3O[C@@H]4OC5(C)CC[C@H]6[C@H](C)CC[C@@H]([C@H]3C)[C@@]46OO5)nn2)cc1	11.8%
COc1cc(OC)c(/C=C/C(=O)c2nc3ccccc3n2Cc2ccc(F)cc2)c(OC)c1	108%
O=C(/C=C/c1ccccc1Cl)c1nc2ccccc2n1Cc1ccc(F)cc1	-83.5% (active)
COC(=O)c1ccc(-n2cc(CCCN(CCNc3ccnc4cc(Cl)ccc34)C(=O)CCC(=O)O[C@@H]3O[C@@H]4OC5(C)CC[C@H]6[C@H](C)CC[C@@H]([C@H]3C)[C@@]46OO5)nn2)cc1	14.8%
O=C(/C=C/c1ccc(F)cc1)c1nc2ccccc2n1Cc1ccc(F)cc1	-32% (active)
CC(C)N=C([Se])NC(=O)c1ccccc1	-11.7% (active)
CC(C)N=C([Se])NC(=O)c1cccs1	84.7%
O=C(/C=C/c1ccc(Br)cc1)c1nc2ccccc2n1Cc1ccc(Br)cc1	-39.8% (active)
C[C@H]1[C@H](OC(=O)CCC(=O)N(CCCc2cn(-c3ccc(CN4CCOCC4)cc3)nn2)CCNc2ccnc3cc(Cl)ccc23)O[C@@H]2OC3(C)CC[C@H]4[C@H](C)CC[C@@H]1[C@@]24OO3	-30.1% (active)
C[C@H]1[C@H](OC(=O)CCC(=O)Nc2cnccn2)O[C@@H]2OC3(C)CC[C@H]4[C@H](C)CC[C@@H]1[C@@]24OO3	11.9%

SMILES	growth
COC(=O)C[C@](O)(CCC(C)C)C(=O)O[C@H]1C(OC)=C[C@@]23CCCN2CCc2cc4c(cc2[C@@H]13)OCO4	-55.4% (active)
C=CCN=C([Se])NC(=O)c1ccc2c(c1)OCO2	122%
O=C(NC([Se])=NC1CCCCC1)c1ccc2c(c1)OCO2	28.1%
CC(=O)Oc1ccccc1C(=O)NC([Se])=NC1CCCCC1	28.9%
CC[C@]12C=CCN3CC[C@@]4(c5ccc(OC)cc5N(C)[C@H]4[C@@](O)(C(=O)OC)[C@@H]1OC(=O)CCC[P+](c1ccc(F)cc1)(c1ccc(F)cc1)c1ccc(F)cc1)[C@@H]32	-19% (active)
C#CC[Se]C(=O)c1ccc2n[se]nc2c1	58.6%
O=C(/C=C/c1ccc(Cl)cc1Cl)c1nc2ccccc2n1Cc1ccc(Br)cc1	100%
CC1=C(C=O)C2=C(C)C3(CC3)[C@@](C)(O)C(=O)C2=C1	30.4%
O=C(/C=C/c1ccccc1)c1nc2ccccc2n1Cc1ccc(Br)cc1	-74.7% (active)
CCOC(=O)C1=C(Nc2ccccc2)C(=O)OC12C(=O)Nc1ccccc12 (stereo not given)	119%
CC[C@@]12CC(C(=O)OC)=C3Nc4cc5c(cc4[C@@]34CCN(C[C@H]3O[C@H]31)[C@@H]24)[C@@H]1[C@H](O5)[C@@H](O)[C@@]2(CC)CC(C(=O)OC)=C3Nc4cc(OC)ccc4[C@@]34CCN1[C@@H]24	-59.1% (active)
COc1ccc2cc([C@H](C)C(=O)[Se]CCC#N)ccc2c1	-71% (active)
CC[C@]12C=CCN3CC[C@@]4(c5ccc(OC)cc5N(C)[C@H]4[C@@](O)(C(=O)OC)[C@@H]1OC(=O)CCC[P+](c1ccc(C)cc1)(c1ccc(C)cc1)c1ccc(C)cc1)[C@@H]32	-50.2% (active)
CC12OOC(C)(OO1)C2CCC(=O)NCCNc1ccnc2cc(Cl)ccc12 (stereo not given)	73%
CC12OOC(C)(OO1)C2CCC(=O)OCCNc1ccnc2cc(Cl)ccc12 (stereo not given)	-54.4% (active)
O=C(/C=C/c1ccc(F)cc1)c1nc2ccccc2n1Cc1ccc(Br)cc1	-82.4% (active)
COC(=O)C[C@](O)(CCC(C)C)C(=O)O[C@@H]1C(OC)=C[C@]23CCCN2CCc2cc4c(cc2[C@H]13)OCO4	-84.7% (active)
COP(=O)(CC(F)(F)C(F)(F)F)OC	-59.3% (active)
CC12OOC(C)(OO1)C2CCC(=O)NCCCNc1ccnc2cc(Cl)ccc12 (stereo not given)	-62.6% (active)
CC[C@]12C=CCN3CC[C@@]4(c5ccc(OC)cc5N(C)[C@H]4[C@@](O)(C(=O)OC)[C@@H]1OC(=O)CCCC[P+](C1CCCCC1)(C1CCCCC1)C1CCCCC1)[C@@H]32	-76.6% (active)
